Results published in PubChem BioAssay (NCI).
Compounds without any hit were thinned out: in the full panel of roughly 83,000, 20% have a hit.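 Method: cells in 96-well plates; compound added at one concentration; 48 h incubation; percent growth measured; values under 10 scored active.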 Values without a mark were called inactive. Calls of active or inactive are those of the source.

What was measured:
Assay in all cases: NCI-60 one-dose screen, 48 h (100 = growth as untreated, 0 = no growth, -100 = all killed)
Conditions in all cases: 10 µM unless noted
HCT-15 colon = system: HCT-15 colon
HT29 colon = system: HT29 colon
SNB-19 CNS = system: SNB-19 CNS
U251 CNS = system: U251 CNS
PC-3 prostate = system: PC-3 prostate
SK-MEL-5 melanoma = system: SK-MEL-5 melanoma
UACC-62 melanoma = system: UACC-62 melanoma
LOX IMVI melanoma = system: LOX IMVI melanoma
SK-MEL-28 melanoma = system: SK-MEL-28 melanoma
SK-MEL-2 melanoma = system: SK-MEL-2 melanoma
EKVX NSCLC = system: EKVX NSCLC
SN12C renal = system: SN12C renal
UO-31 renal = system: UO-31 renal
TK-10 renal = system: TK-10 renal
ACHN renal = system: ACHN renal
CAKI-1 renal = system: CAKI-1 renal
A498 renal = system: A498 renal
CCRF-CEM leukemia = system: CCRF-CEM leukemia
SNB-75 CNS = system: SNB-75 CNS
MOLT-4 leukemia = system: MOLT-4 leukemia

Structure (SMILES) | growth (HCT-15 colon) | growth (HT29 colon) | growth (SNB-19 CNS) | growth (U251 CNS) | growth (PC-3 prostate) | growth (SK-MEL-5 melanoma) | growth (UACC-62 melanoma) | growth (LOX IMVI melanoma) | growth (SK-MEL-28 melanoma) | growth (SK-MEL-2 melanoma) | growth (EKVX NSCLC) | growth (SN12C renal) | growth (UO-31 renal) | growth (TK-10 renal) | growth (ACHN renal) | growth (CAKI-1 renal) | growth (A498 renal) | growth (CCRF-CEM leukemia) | growth (SNB-75 CNS) | growth (MOLT-4 leukemia)
COc1cc(NN=C(c2ccc(O)cc2)c2ccc(O)cc2)c([N+](=O)[O-])cc1[N+](=O)[O-] | 35% | 98.1% | -4.74% (active) | 40.5% | 73.1% | 14.3% | 73.9% | 34.4% | 81% | -70.2% (active) | 108% | 90.5% | -66.4% (active) | 93.5% | 42.4% | 97% | 125% | 103% | – | –
Cc1ccccc1OC(=O)c1cccc(Cl)c1 | 104% | 103% | – | 129% | 92.2% | 103% | – | 98% | 113% | 103% | 99.2% | 110% | 80.2% | 108% | 107% | 109% | 90.5% | 98% | 86.2% | -16.3% (active)
CCOC(=O)c1nn(C2CCCCO2)c2ccc(NC(=O)Cn3nnc4ccccc43)cc12 (stereo not given) | 95.9% | 115% | – | 96.4% | 110% | 99.1% | 99.9% | 96.5% | – | 113% | 98.1% | 97.6% | 82.6% | 117% | – | 97.6% | 85.8% | 117% | 78.6% | 95.9%
C[C@H]1[C@H](C)CC[C@]2(C(=O)O)CC[C@]3(C)C(=CC[C@@H]4[C@@]5(C)C/C(=C/c6ccco6)C(=O)C(C)(C)[C@@H]5CC[C@]43C)[C@H]12 | -71.2% [100 µM] (active) | -67.9% [100 µM] (active) | – | -64.5% [100 µM] (active) | -67.1% [100 µM] (active) | -91.7% [100 µM] (active) | -94.4% [100 µM] (active) | -91.7% [100 µM] (active) | -79.2% [100 µM] (active) | -64% [100 µM] (active) | -68.4% [100 µM] (active) | -56% [100 µM] (active) | -99.5% [100 µM] (active) | -73.4% [100 µM] (active) | – | -74.6% [100 µM] (active) | -56.2% [100 µM] (active) | -26.4% [100 µM] (active) | -55.9% [100 µM] (active) | -10.8% [100 µM] (active)
Nc1nc(SCc2cccc([N+](=O)[O-])c2)c2[nH]cnc2n1 | 95.1% | 98.4% | – | 95% | 92.3% | 98% | 91.3% | 77.9% | 106% | 96% | 90.9% | 94.9% | 64.7% | 90.4% | 99.6% | 84% | 82.1% | 95% | 89.5% | 91.4%
C=C(C)[C@@H]1CC[C@]2(C(=O)NCCCN)CC[C@]3(C)[C@H](CC[C@@H]4[C@@]5(C)CC[C@H](O)C(C)(C)[C@@H]5CC[C@]43C)[C@@H]12 | -22.1% [100 µM] (active) | 3.9% [100 µM] (active) | – | -13.8% [100 µM] (active) | -53.8% [100 µM] (active) | -23.9% [100 µM] (active) | -22.6% [100 µM] (active) | 1.37% [100 µM] (active) | -31.4% [100 µM] (active) | -24.2% [100 µM] (active) | -15.7% [100 µM] (active) | -34.7% [100 µM] (active) | -34.3% [100 µM] (active) | -32.2% [100 µM] (active) | -49.2% [100 µM] (active) | -54.5% [100 µM] (active) | -44.8% [100 µM] (active) | 1.39% [100 µM] (active) | -51.6% [100 µM] (active) | 2.76% [100 µM] (active)
Cc1ccc2c(n1)C(=O)C(Cl)=C(Nc1ccc(N3CCN(C)CC3)cc1)C2=O | 70.4% | 66.4% | – | 8.47% (active) | 68.7% | 10.4% | -49.4% (active) | -95.4% (active) | 30.3% | 68.4% | -81.8% (active) | -88.5% (active) | -97.4% (active) | 100% | -93.8% (active) | -100% (active) | 101% | -6.24% (active) | -53.8% (active) | -25.6% (active)
COc1ccc(-c2nc3ccccn3c2/C=C/C(=O)c2cc(OC)c(OC)c(OC)c2)cc1OC | 22.1% | 16.7% | – | 7.81% (active) | 26.1% | -86.7% (active) | 19.9% | 4.18% (active) | 29.1% | -28.5% (active) | 28.5% | 31% | 17% | 43% | 19.9% | 8.16% (active) | -14.1% (active) | 16.4% | 46.1% | 25.5%
COC(=O)c1cc2c(=O)[nH]cc3c2c(n1)CCC3 | 113% | 105% | – | 103% | 93.6% | 104% | 107% | 104% | 105% | 95.2% | 101% | 97.2% | 75.4% | 106% | 105% | 97.4% | 104% | 103% | 104% | 100%
CSc1nc(N)c(N=Nc2ccc(S(=O)(=O)Nc3nnc(C)s3)cc2)c(=O)[nH]1 | 109% | 104% | – | 119% | 97.5% | 104% | 94.3% | 118% | 108% | 113% | 155% | 92.1% | 76.9% | 108% | 102% | 139% | 97.7% | 128% | 107% | 106%
O=c1c2c3c(sc2n2cnnc2n1Cc1ccccc1)CCCC3 | 93.4% | 100% | – | 102% | 99.7% | 98% | 91.8% | 97.6% | 116% | 97.6% | 71.2% | 105% | 7.39% (active) | 115% | 99.1% | 95.3% | 92.1% | 82.4% | 111% | 86.3%
COc1ccc(C=C2c3ccccc3-c3ccccc32)cc1 | 25.8% | 13.7% | – | 34.8% | 63.6% | 60.3% | 23.6% | 41.3% | 64.9% | 54.9% | 66.8% | 61.6% | 54.3% | 68.6% | 58.4% | 49% | 15.7% | 57.7% | 43.3% | 52.3%
COc1cc2c(c(OC)c1OC)-c1ccc(NNC(N)=S)c(=O)cc1[C@@H](NC(C)=O)CC2 | 38.8% | -17.8% (active) | – | 13.6% | 13.8% | -41.2% (active) | 32.2% | 26.2% | 62.8% | -8.39% (active) | 51.2% | 35.9% | 50.8% | 58.7% | 46.3% | 37.5% | 46.6% | 20.8% | 59.5% | 23.1%
COCCCNc1nc(NC(=O)c2cc(OC)cc(OC)c2)cc(-c2cccnc2)n1 | 90.3% | 95.5% | – | 96.8% | 87.3% | 72.4% | 111% | 94.5% | 105% | 78.8% | 105% | 95.3% | 56.7% | 86.7% | 98.2% | 99.4% | 67.7% | 91.7% | 73.1% | –
